Hit rate of the full screen: of about 48,000 compounds, about 13,000 (27%) showed an effect of 50% or more. This is one part of the list.

The test relates to Wolbachia pipientis. Kind of test: Anti-Wolbachia Cell-Based Screen. Conditions: 5 µM. The arrangement: scale not given: in the data most compounds retested in dose-response had high values. It is filed as functional.
As to `CCn1ccnc1CN1CCCC(CO)(Cc2cccc(Cl)c2)C1` (configuration not stated), the “Percent Effect” value is recorded as -3.247%.

As for `COc1c(C2CCCN2c2ncnc3c2CCC3)c(C)nn1C` (configuration not stated), the “Percent Effect” value is recorded as -10.62%.

As to `O=C1CCC(C(=O)N2CCC(Cn3cc(C4CCCC4)nn3)CC2)=NN1`, the “Percent Effect” value is on record as -1.401%.

With `CCN1CCc2onc(CNc3ncccn3)c2C1`, the “Percent Effect” value is on record as 1.38%.

For the compound `CNS(=O)(=O)c1ccc(CNC(=O)NCc2cc[nH]n2)cc1`, the “Percent Effect” value turned out to be -14.1%.

In the case of `CCc1csc(C2CCCN(C(=O)c3ccc4[nH]nnc4c3)C2)n1` (configuration not stated), the “Percent Effect” value stood at 100.2%.

With `CN(C)C(=O)N1CC2(CCNCC2)c2cc(F)ccc21.O=C(O)C(F)(F)F`, the “Percent Effect” value is 2.852%.

Take `CN(CCN1CCCC1=O)S(=O)(=O)CC1CCCC1`: the “Percent Effect” value came out at -3.28%.

For `Cc1nnc(N2CCN(C(=O)NC3CC3)CC2)c(C(N)=O)c1C`, the “Percent Effect” value is on record as -22.89%.

In the case of `CC(C)c1cc2c(O)nc(CSCC(=O)O)nc2s1`, the “Percent Effect” value is 30.38%.

Turning to `Cc1ccnc(OCC(=O)N2CCC(C(N)=O)CC2)n1`, the “Percent Effect” value stood at -0.2918%.

`CC(C)N1[C@H](Cn2cncn2)C[C@@H]2CN(Cc3nccn3C)CC[C@@H]21.O=C(O)C(F)(F)F.O=C(O)C(F)(F)F.O=C(O)C(F)(F)F`: the “Percent Effect” value is recorded as 2.762%.

With `CCN(Cc1c(F)cccc1F)Cn1nc(C)c2c(C)onc2c1=O`, the “Percent Effect” value stood at 127.8%.

Take `CNC(=O)COC1COC2(CCN(Cc3cccnc3)CC2)C1.O=C(O)C(F)(F)F` (configuration not stated): the “Percent Effect” value stood at 120%.

Take `Cc1csc(CN(CC2CCCO2)C(=O)c2cccnc2C)n1` (configuration not stated): the “Percent Effect” value was -5.515%.

For the compound `COc1ccc(C(C)Nc2ncc(C(N)=O)cc2Cl)c(OC)c1` (configuration not stated), the “Percent Effect” value is on record as 7.521%.

Take `COc1cc2cc(C(=O)O)n(C)c2c(OC)c1OC`: the “Percent Effect” value is recorded as -1.189%.

`COCC(=O)N1CC[C@H]2C[C@H](c3nnc(C4CC4)o3)O[C@@H]2C1`: the “Percent Effect” value is reported as 59.46%.

As to `CCS(=O)(=O)Nc1cnn(Cc2cccc(C)c2)c1`, the “Percent Effect” value came out at 89.42%.

Take `CC(=O)Nc1cccc(CN2CCN(C3=NCC(C)(C)S3)CC2)c1`: the “Percent Effect” value was 100.4%.

Consider `Cc1nc(N2CCOCC2)nc(C)c1NC(=O)Cc1ccc(Cl)cc1`, for which the “Percent Effect” value is -11.2%.

Take `Cc1ccc(N2C[C@H]3CCC[C@@]3(COc3cccnc3)C2)nn1.O=C(O)C(F)(F)F.O=C(O)C(F)(F)F`: the “Percent Effect” value was -0.008691%.

As to `NC(=O)c1ccc(N2CCCCC2)c(NC(=O)c2cc(Br)ccc2Cl)c1`, the “Percent Effect” value is recorded as 10.69%.

`CS(=O)(=O)NC1CCCN(C(=O)NCc2cccnc2)C1` (configuration not stated): the “Percent Effect” value turned out to be -6.706%.

As to `CC(C)=CCN1C[C@H]2CC[C@@H]1CN(Cc1coc(C)n1)C2`, the “Percent Effect” value is listed as -7.778%.

Turning to `CC(Cn1ccnc1)NCc1nncn1C1CCCCC1` (configuration not stated), the “Percent Effect” value is listed as -17.23%.

For the compound `COCCOCC(=O)Nc1ccc(F)cc1C`, the “Percent Effect” value amounted to 92.33%.

For the compound `Cl.Cn1nc(C2CCN(C(=O)Cc3cccc(F)c3)CC2)c2cccnc21`, the “Percent Effect” value was -4.432%.

With `COCCN1C[C@@H]2CCCO[C@@H]2[C@H](NC(=O)c2cnccn2)C1.O=C(O)C(F)(F)F`, the “Percent Effect” value is -16.42%.

As for `COCCn1cc(C(=O)N2CCCC2c2noc(C)n2)ccc1=O` (configuration not stated), the “Percent Effect” value came to 10.03%.

In the case of `O=C(CCn1ccnc1)N1CC[C@@H](c2ccc3ccccc3c2)[C@H](O)C1`, the “Percent Effect” value was 3.256%.

As for `CCNC(=O)Cn1ncc(N(C)CCc2ccccc2)cc1=O`, the “Percent Effect” value is 6.09%.

In the case of `CCOc1ccc(CN2C(=O)CC(C)(C)C2=O)nc1`, the “Percent Effect” value was -21.77%.

Turning to `O=C(COc1ccccc1O)N1CCOC(C(F)(F)F)C1` (configuration not stated), the “Percent Effect” value was 13.92%.

Take `O=C(c1ccco1)N1CCOCC2(C1)CN(c1ccccn1)C(=O)CO2` (configuration not stated): the “Percent Effect” value is on record as 92.62%.

In the case of `Cc1nc(NCc2cccnc2)c2c(n1)c(C)nn2C`, the “Percent Effect” value is listed as -9.557%.

For the compound `CC1CCN(S(=O)(=O)NCc2ccccc2Cn2cncn2)CC1`, the “Percent Effect” value was determined as 5.954%.

Regarding `COc1ccccc1[C@@H]1CN(Cc2cnc(N(C)C)nc2)C[C@H]1C(=O)O`, the “Percent Effect” value is -3.277%.

As for `NC(=O)c1ccccc1Oc1cnc(C2CCCN2)cn1` (configuration not stated), the “Percent Effect” value is reported as 134.2%.

For the compound `Cc1cccc(CN2CCc3onc(Cn4cccc4)c3C2)n1.O=C(O)C(F)(F)F`, the “Percent Effect” value is 93.67%.

On to `CN(C)c1ncc2c(O)nc(C3CCNCC3)cc2n1.Cl`, for which the “Percent Effect” value is recorded as 122.5%.

Regarding `COc1c(C2CCCN2C(=O)c2cccc(C(N)=O)c2)c(C)nn1C` (configuration not stated), the “Percent Effect” value worked out at 8.718%.

On to `Cc1nc(C)n(CC2CCCN(Cc3cccc(C(N)=O)c3)C2)n1` (configuration not stated), for which the “Percent Effect” value stood at 133.9%.

Consider `CN(Cc1ccsc1)C(=O)CN1CCCC(Cn2cncn2)C1` (configuration not stated), for which the “Percent Effect” value was found to be 109.8%.

For the compound `CCN1CCOCC2(CCCN(C(=O)c3cnccn3)C2)C1` (configuration not stated), the “Percent Effect” value is listed as 95.08%.

For the compound `CO[C@H]1CN(Cc2ccccc2F)C[C@@]12CCCO2`, the “Percent Effect” value came to 78.59%.

As for `O=c1cc(N2CCCCC2)cnn1Cc1noc(C2CCCO2)n1` (configuration not stated), the “Percent Effect” value is -0.8561%.

Regarding `Cc1ccsc1CNc1cc(N2CCCC2CO)ncn1` (configuration not stated), the “Percent Effect” value was 12.33%.

With `CCCS(=O)(=O)N1CCC2(CN(c3cnn(C)c3)C(=O)CN2C)C1.O=C(O)C(F)(F)F` (configuration not stated), the “Percent Effect” value is listed as -3.589%.

As to `CCn1cc(CN2CCCN(C(=O)CCc3ccncc3)CC2)cn1`, the “Percent Effect” value is reported as -3.575%.

As to `CC(C)n1ccc(=O)nc1SC1CCN(c2ccccc2F)C1=O` (configuration not stated), the “Percent Effect” value was -4.763%.

As to `CC1(C)[C@H]2CC=C(CN3CCCn4nc(C(=O)NCCO)cc4C3)[C@@H]1C2`, the “Percent Effect” value is 10.58%.
